PubChem BioAssay (NCATS)
Several values for one entry are separate records, joined by “and”; a condition that tells them apart may be missing. Equal values may be shown once. Inconclusive results are not listed. Where a structure was tested more than once in an assay, its records may differ in their call. Activity calls are given as the source filed them. The call rests on the fitted dose curve; in most records, active means well fitted curve in the direction sought with a large enough effect; inconclusive means small, poorly fitted or top-dose-only effect, or another doubt; inactive means no such curve, though single readings can be large; an effect the other way counts as inactive or inconclusive.

Key:
[1] = molecular target: Glutathione peroxidase 1 (Homo sapiens) (UniProt P07203); experiment: Primary qHTS Assay for Inhibitors of Recombinant Selenoprotein Glutathione Peroxidase 1 (GPX1) (AID 1845191); further: nearly all actives have a fitted effect of over 65% in size; on activity, negative = inhibition: on the % scale 0 is the no-effect control and ±100 the full control effect
Chain of Glutathione peroxidase 1 (Homo sapiens) (P07203 whole entry, looked up): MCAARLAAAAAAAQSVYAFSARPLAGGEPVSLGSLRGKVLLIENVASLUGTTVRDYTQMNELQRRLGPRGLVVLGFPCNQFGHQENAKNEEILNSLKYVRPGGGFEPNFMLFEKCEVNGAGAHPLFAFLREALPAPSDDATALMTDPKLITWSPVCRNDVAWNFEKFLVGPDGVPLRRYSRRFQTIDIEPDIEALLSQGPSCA
Outline: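 NADPH consumption tracked by fluorescence at 340/450 nm between t=0 and t=15 min, room temperature. Final mix: 10 nM GPX1, 100 nM glutathione reductase, 1 mM GSH, 0.5 mM NADPH, 0.5 mM cumene hydroperoxide, 0.01% BSA; 30 min compound–enzyme preincubation.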

[2] = molecular target: Phospholipid hydroperoxide glutathione peroxidase GPX4 (Homo sapiens) (UniProt P36969); experiment: Primary qHTS Assay for Inhibitors of Recombinant Selenoprotein Glutathione Peroxidase 4 (GPX4) (AID 1845192); further: nearly all actives have a fitted effect of over 65% in size; further: potency means the concentration at half of the fitted maximal effect; on activity change, negative = inhibition: series mostly up to about 50 µM; on the % scale 0 is the no-effect control and ±100 the full control effect
Chain of Phospholipid hydroperoxide glutathione peroxidase GPX4 (Homo sapiens) (P36969 whole entry, looked up): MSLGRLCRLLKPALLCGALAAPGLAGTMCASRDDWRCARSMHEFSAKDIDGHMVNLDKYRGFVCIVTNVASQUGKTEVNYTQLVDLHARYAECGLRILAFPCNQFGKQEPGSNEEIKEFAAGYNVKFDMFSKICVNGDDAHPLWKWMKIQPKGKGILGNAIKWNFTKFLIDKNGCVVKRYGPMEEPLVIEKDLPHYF
Outline: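 NADPH consumption followed by fluorescence at 340/450 nm, t=0 and after 15 min at room temperature. Reaction started with cumene hydroperoxide (0.5 mM final) after 30 min compound–GPX4 preincubation; final 200 nM GPX4, 100 nM GR, 1 mM GSH, 0.5 mM NADPH.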

[3] = molecular target: Luciferin 4-monooxygenase (Photinus pyralis) (UniProt P08659); experiment: Primary firefly luciferase (FLuc) qHTS assay for identification of artifact compounds. (AID 1845220); further: nearly all actives have a fitted effect of over 60% in size; further: potency means the concentration at half of the fitted maximal effect;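 on activity change, negative = inhibition: series mostly up to about 54 µM; plate controls were DMSO vehicle for no effect and no enzyme for full effect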
Outline: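 Cell-free, 1536-well qHTS. Buffer pH 7.6 with 0.01% Tween-20 and 0.05% BSA; 10 uM D-luciferin, 10 uM ATP; 10 nM P. pyralis luciferase; luminescence after 5 min.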

[4] = Primary fluorescence-based thiol-reactive (MSTI) qHTS assay for identification of artifact compounds. (AID 1845221); further: nearly all actives have a fitted effect of over 65% in size; further: potency means the concentration at half of the fitted maximal effect;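 on activity change, negative = thiol reactive: series mostly up to about 54 µM; thiol-reactive compounds lower the probe fluorescence signal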
Outline: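 Reactivity toward the thiol probe MSTI (4 uM) is scored by fluorescence at Ex/Em 525/598 nm after 1 h at room temperature. Acetyl-MSTI and MSTI define the activity scale.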

[5] = system: Nanoluciferase (engineered Oplophorus gracilirostris luciferase); experiment: Primary Nanoluciferase (NLuc) qHTS assay for identification of artifact compounds. (AID 1845222);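 further: series mostly up to about 54 µM; 0% = DMSO and -100% = no enzyme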
Outline: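 Compounds are pinned into diluted (1:55) conditioned medium of NLuc-expressing S16 cells and held 15 min at room temperature protected from light. Nano-Glo substrate follows, and luminescence is read 5 min later.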

[6] = Primary redox qHTS assay for identification of artifact compounds. (AID 1845223); further: potency means the concentration at half of the fitted maximal effect;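 on redox activity (% of DA3003): 0% = DMSO and 100% = reference compound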
Outline: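 Redox-cycling detection via DTT (250 uM final) oxidation coupled to Amplex Red (25 uM)/HRP (250 mU/mL) in HBSS. 15 min preincubation plus 30 min after DTT, room temperature. Ex/Em 525/598 nm; 4-parameter Hill fit against DMSO and 10 uM DA3003.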

CC(C)(OC1OC(CO)C(O)C(O)C1O)C1CCC(O)(CO)C2CC(=O)C(C)(O)C2C1 (centres undefined)
inactive: Potency [1] | Potency [2] | Potency [3] | Potency [4] | Potency [5] | Potency [6]

CN1CCc2cc(Cl)c(O)cc2[C@@H](c2cccc3c2OCC3)C1
inactive: Potency [1] | Potency [2] | Potency [3] | Potency [4] | Potency [5] | Potency [6]

C=C1CC/C=C(/C(=O)O)CCC2C1CC2(C)C (centres undefined)
inactive: Potency [1] | Potency [2] | Potency [3] | Potency [4] | Potency [5] | Potency [6]

O=C(/C=C/c1ccc(O)c(O)c1)OC[C@H]1O[C@@H](OC2CCCCC2O)[C@H](O)[C@@H](O)[C@@H]1O (some centres undefined)
active: Potency [4] 1.16 µM
inactive: Potency [1] | Potency [2] | Potency [3] | Potency [5] | Potency [6]

CC(=O)O[C@H]1C[C@@H](O)C(C)(C)C2C[C@@H](OC(C)=O)[C@@]3(C)C4=CCC(C(CO)CC(O)C5OC5(C)C)[C@]4(C)CCC3[C@]21C (some centres undefined)
inactive: Potency [1] | Potency [2] | Potency [3] | Potency [4] | Potency [5] | Potency [6]

COc1ccc(C2COc3cc(O)ccc3C2)c(O)c1OC (centres undefined)
active: Potency [3] 19 µM
inactive: Potency [1] | Potency [2] | Potency [4] | Potency [5] | Potency [6]

C[C@@H]1O[C@@H](O[C@H]2[C@H](Oc3cc(O)c(C(=O)CCc4ccc(O)cc4)c(O)c3)O[C@H](CO)[C@@H](O)[C@@H]2O)[C@H](O)[C@H](O)[C@H]1O
active: Potency [6] 10.6 µM
inactive: Potency [1] | Potency [2] | Potency [3] | Potency [4] | Potency [5]

C/C=C/C=C/C=C/C(=O)O[C@@H]1C=C(CO)[C@](O)(CO)[C@@]2(C)CCCC(C)(C)[C@H]12
inactive: Potency [1] | Potency [2] | Potency [3] | Potency [4] | Potency [5] | Potency [6]

C=C(C)[C@@H]1CC[C@]2(C)CC[C@]3(C)C(CCC4[C@@]5(C)CC[C@H](O)C(C)(C)C5CC[C@]43C)C12 (some centres undefined)
inactive: Potency [1] | Potency [2] | Potency [3] | Potency [4] | Potency [5] | Potency [6]

CC[C@@H](Nc1c(Nc2cccc(C(=O)N(C)C)c2O)c(=O)c1=O)c1ccc(C)o1
inactive: Potency [1] | Potency [2] | Potency [3] | Potency [5] | Potency [6]
active: Potency [4] 2.38 µM

C[C@H](O)C(O)(C(=O)OCc1ccccc1NC(=O)CCC(N)C(=O)O)[C@H](C)O (some centres undefined)
inactive: Potency [1] | Potency [2] | Potency [3] | Potency [4] | Potency [5] | Potency [6]

COc1ccc(C2(O)c3c(ccc4c3OC(C)(CCC=C(C)C)C=C4)NC(=O)C2OC)cc1 (centres undefined)
inactive: Potency [1] | Potency [2] | Potency [3] | Potency [4] | Potency [5] | Potency [6]

OC[C@H]1O[C@@H](OCc2ccccc2)[C@H](O)[C@@H](O)[C@@H]1O
inactive: Potency [1] | Potency [2] | Potency [3] | Potency [5] | Potency [6]
active: Potency [4] 5.32 µM

C[C@H]1[C@H](C)CC[C@]2(C(=O)O)CC[C@]3(C)C(=CCC4[C@@]5(C)C[C@@H](O)[C@H](O)C(C)(C)C5CC[C@]43C)[C@H]12 (some centres undefined)
inactive: Potency [1] | Potency [2] | Potency [3] | Potency [4] | Potency [5] | Potency [6]

CCOC(=O)COc1ccc2c(c1)C[C@@H](NC[C@H](O)c1cccc(Cl)c1)CC2
inactive: Potency [1] | Potency [2] | Potency [3] | Potency [4] | Potency [5] | Potency [6]

O=C(O)/C=C/c1ccc(O[C@@H]2O[C@H](CO)[C@@H](O)[C@H](O)[C@H]2O)cc1
inactive: Potency [1] | Potency [2] | Potency [3] | Potency [4] | Potency [5] | Potency [6]

COc1cc(C)c(C(=O)O[C@@H]2[C@H](O)[C@@H](CO)O[C@H]2n2ccc(=O)[nH]c2=O)c(OC)c1
inactive: Potency [1] | Potency [2] | Potency [3] | Potency [4] | Potency [5] | Potency [6]

Nc1ncnc2c1c(COc1cccc(Cl)c1)nn2C1CCOCC1
inactive: Potency [1] | Potency [2] | Potency [3] | Potency [4] | Potency [5] | Potency [6]

C/C=C/C=C/C=C/C(=O)OC1C=C2C(O)OC(=O)[C@]2(O)[C@@]2(C)CCCC(C)(C)[C@H]12 (some centres undefined)
inactive: Potency [1] | Potency [2] | Potency [3] | Potency [4] | Potency [5] | Potency [6]

C/C=C(\C)C(=O)OC[C@H]1O[C@@H](O[C@H]2[C@@H](O[C@H]3O[C@H](CO)[C@@H](O)[C@H](O)[C@H]3O[C@@H]3O[C@H](CO)[C@@H](O)[C@H](O)[C@H]3O)O[C@H](COC(=O)/C(C)=C/C)[C@@H](O)[C@@H]2O)[C@H](O)[C@@H](O)[C@@H]1O
inactive: Potency [1] | Potency [2] | activity change, negative = inhibition [3] 3.78% [at 11.6 µM] | activity change, negative = thiol reactive [4] -18.3% [at 11.5 µM] | activity, negative = inhibition [5] -0.032% [at 11.6 µM] | redox activity (% of DA3003) [6] -4.48% [at 11.5 µM]

COc1cc2c(cc1O)C(c1ccc(O)cc1)C(C)C(C)C2 (centres undefined)
inactive: Potency [1] | Potency [2] | Potency [3] | Potency [4] | Potency [5] | Potency [6]

C=C1C2(C)CC3C4(C)C=CC(=O)OC(C)(C)C4CCC3(C)C1(C(=O)OC)C(=O)C(C)(O)C2=O (centres undefined)
inactive: Potency [1] | Potency [2] | Potency [3] | Potency [4] | Potency [5] | Potency [6]

COc1cnc(-c2ccc(Cn3c(CC(C)(C)C(=O)O)c(SC(C)(C)C)c4cc(OC[C@@H]5Cc6ccccc6N5C(C)=O)ccc43)cc2)nc1
inactive: Potency [1] | Potency [2] | Potency [3] | Potency [4] | Potency [5] | Potency [6]

C=C(C)[C@@H]1CC[C@]2(CO)CC[C@]3(C)[C@H](CC[C@@H]4[C@@]5(C)CC[C@H](O)C(C)(C)[C@@H]5CC[C@]43C)[C@@H]12
inactive: Potency [1] | Potency [2] | Potency [3] | Potency [4] | Potency [5] | Potency [6]

COc1cc(/C=C/C(=O)O[C@@H]2O[C@H](CO)[C@@H](O)[C@H](O)[C@H]2O)ccc1O
inactive: Potency [1] | Potency [2] | Potency [3] | Potency [5] | Potency [6]
active: Potency [4] 4.65 µM

COC(=O)CCC1(C)C(C(C)(C)O)C(O)CC2(C)Oc3c(C)c4c(c(OC)c3CC21)C(=O)OC4 (centres undefined)
inactive: Potency [1] | Potency [2] | Potency [3] | Potency [4] | Potency [5] | Potency [6]

COc1cc(C(C)=O)ccc1O[C@@H]1O[C@H](CO)[C@@H](O)[C@H](O)[C@H]1O
inactive: Potency [1] | Potency [2] | Potency [3] | Potency [4] | Potency [5] | Potency [6]

CCCC(=O)Nc1cccc(NC(=O)c2ccccc2Br)c1
inactive: Potency [1] | Potency [2] | Potency [3] | Potency [4] | Potency [5] | Potency [6]

Cc1cc(-n2c(=O)[nH]c(=O)n(C)c2=O)ccc1Oc1ccc(SC(F)(F)F)cc1
inactive and 15.8 µM (active): Potency [2]
inactive: Potency [1] | Potency [3] | Potency [4] | Potency [5] | Potency [6]

O=C(OCC1=CC(Cl)C(O)C(OC(=O)c2ccccc2)C1O)c1ccccc1 (centres undefined)
inactive: Potency [1] | Potency [2] | Potency [3] | Potency [4] | Potency [5] | Potency [6]

C=C1[C@H](OC(C)=O)[C@H]2[C@@H](OC(=O)c3ccccc3)[C@@H](C)C[C@]2(O)[C@@H](OC(C)=O)[C@H](C)/C=C/C(C)(C)C(=O)[C@H](OC(C)=O)[C@H]1OC(C)=O
inactive: Potency [1] | Potency [2] | Potency [3] | Potency [4] | Potency [5] | Potency [6]

O=C(/C=C/c1ccc(O)c(O)c1)O[C@H]1[C@@H]2C=CO[C@@H](O[C@@H]3O[C@H](CO)[C@@H](O)[C@H](O)[C@H]3O)[C@@H]2[C@@]2(CO)O[C@@H]12
active: Potency [4] 2.07 µM
inactive: Potency [1] | Potency [2] | Potency [3] | Potency [5] | Potency [6]

CC1C2=CC(=O)OC2(O)CC2C1CCC1C(C)(C)CCC(O)C21C (centres undefined)
inactive: Potency [1] | Potency [2] | Potency [3] | Potency [4] | Potency [5] | Potency [6]

Cc1ccc(Cl)cc1N(CC(=O)Nc1c(F)cccc1F)S(C)(=O)=O
inactive: Potency [1] | Potency [2] | Potency [3] | Potency [4] | Potency [5] | Potency [6]
